From the antibiotic and cytotoxicity screens of Wong et al. (2023)
In all, about 39,000 compounds went through this assay and about 3,300 (8.5%) were called active. Only a selection was taken, and actives are over-represented in it overall.

The compounds below were run on HepG2 (assay: cytotoxicity call (relative viability < 0.9)). Settings: 10 µM.
For C[C@H]1CN([C@@H](C)CO)C(=O)Cc2cc(NC(=O)Nc3ccc(F)cc3)ccc2O[C@@H]1CN(C)Cc1ccc(C(=O)Nc2ccccc2N)cc1, the cytotoxicity call was “inactive”.
For Cc1ccc(S(=O)(=O)N[C@@H]2CC[C@@H](CCNC(=O)CN3CCOCC3)O[C@@H]2CO)cc1, the cytotoxicity call was “inactive”.
C[C@@H]1CCCCO[C@H](CN(C)Cc2ccccc2)[C@H](C)CN([C@H](C)CO)C(=O)c2cc(NC(=O)Cc3ccccc3)ccc2O1 was tested, and the cytotoxicity call was “inactive”.
With C[C@@H]1CN([C@H](C)CO)C(=O)Cc2cc(NC(=O)C3CC3)ccc2O[C@@H]1CN(C)S(=O)(=O)c1cn(C)cn1 the cytotoxicity call was “inactive”.
With Cc1ccc(S(=O)(=O)Nc2ccc3c(c2)CC(=O)N([C@H](C)CO)C[C@@H](C)[C@@H](CN(C)Cc2ccc(Cl)c(Cl)c2)O3)cc1 the cytotoxicity call was “active”.
CN1CCN(C(=O)C[C@H]2CC[C@@H]3[C@H](COC[C@H](O)CN3C(=O)C3CC3)O2)CC1 was tested, and the cytotoxicity call was “inactive”.
CC(C)NC(=O)Nc1ccc2c(c1)C(=O)N([C@@H](C)CO)C[C@@H](C)[C@H](CN(C)C(=O)Nc1ccc(F)cc1)OCCCC[C@@H](C)O2 was tested, and the cytotoxicity call was “inactive”.
With COc1cc(-c2coc3cc(O[C@@H]4O[C@H](CO)[C@@H](O)[C@H](O)[C@H]4O)c(OC)c(O)c3c2=O)cc(O)c1OC the cytotoxicity call was “inactive”.
C[C@@H]1CN([C@@H](C)CO)C(=O)c2cccc(NC(=O)c3ccc(-c4nccs4)cc3)c2O[C@@H]1CN(C)C(=O)Nc1ccc(C(F)(F)F)cc1 was tested, and the cytotoxicity call was “active”.
With C[C@@H]1CCCCO[C@H](CN(C)C(=O)C2CCCCC2)[C@@H](C)CN([C@@H](C)CO)C(=O)c2cc(NS(=O)(=O)c3ccc(F)cc3)ccc2O1 the cytotoxicity call was “inactive”.
For C[C@@H]1CCCCO[C@H](CN(C)C(=O)Nc2ccccc2)[C@@H](C)CN([C@H](C)CO)C(=O)c2cc(NC(=O)CCC(F)(F)F)ccc2O1, the cytotoxicity call was “inactive”.
With C[n+]1ccc(CCCO)cc1 the cytotoxicity call was “inactive”.
With C[C@@H]1CN([C@H](C)CO)C(=O)c2cc(NC(=O)Nc3ccc(F)cc3)ccc2O[C@@H](C)CCCCO[C@@H]1CN(C)S(=O)(=O)c1ccc(F)cc1 the cytotoxicity call was “inactive”.
CS(=O)(=O)CS(=O)(=O)C1=C(N2CCOCC2)C2CCN1CC2 was tested, and the cytotoxicity call was “inactive”.
In the case of COCC#Cc1ccc2c(c1)O[C@H](CN(C)S(=O)(=O)c1ccc(C)cc1)[C@@H](C)CN([C@@H](C)CO)S2(=O)=O, the cytotoxicity call is reported as “inactive”.
For C[C@H]1CN([C@@H](C)CO)C(=O)Cc2cc(NC(=O)C3CCCCC3)ccc2O[C@@H]1CN(C)Cc1ccc(C(F)(F)F)cc1, the cytotoxicity call was “active”.
NNC(=O)c1ccncc1 was tested, and the cytotoxicity call was “inactive”.
In the case of O=C1C(NS(=O)(=O)c2ccc(Br)cc2)=C(c2ccc(OC(F)(F)F)cc2)C(=O)c2ccccc21, the cytotoxicity call is reported as “inactive”.
For C[C@@H]1CN([C@H](C)CO)C(=O)c2cc(NC(=O)Nc3ccc4c(c3)OCO4)ccc2O[C@@H](C)CCCCO[C@H]1CN(C)S(=O)(=O)c1ccc(Cl)cc1, the cytotoxicity call was “active”.
In the case of C[C@H]1CN([C@@H](C)CO)S(=O)(=O)c2ccc(C#Cc3ccccc3)cc2O[C@@H]1CN(C)S(C)(=O)=O, the cytotoxicity call is reported as “inactive”.
For COc1ccc(S(=O)(=O)N2C[C@@H](O)COC[C@@H]3O[C@@H](CC(=O)N[C@@H]4CCN(Cc5ccccc5)C4)CC[C@H]32)cc1, the cytotoxicity call was “inactive”.
With COc1cccc(-c2cnc3c(c2)C(=O)N([C@H](C)CO)C[C@H](C)[C@H](CN(C)S(=O)(=O)c2ccccc2)O3)c1 the cytotoxicity call was “active”.
With C=CCN1C(=O)[C@]2(O[C@H](CCO)[C@@H]([Si](C)(C)c3ccc(OC)cc3)[C@@H]2C)c2cc(N(C=O)c3ccccc3)ccc21 the cytotoxicity call was “active”.
O=C(Nc1ccc2c(c1)[C@H]1C[C@H](CC(=O)N3CCc4ccccc4C3)O[C@@H](CO)[C@H]1O2)C1CCOCC1 was tested, and the cytotoxicity call was “inactive”.
In the case of COc1ccc(C=CC(=O)c2ccc(O)cc2O)cc1, the cytotoxicity call is reported as “inactive”.
With C[C@@H]1CN([C@@H](C)CO)C(=O)Cc2cc(NC(=O)Nc3ccc(C(F)(F)F)cc3)ccc2O[C@@H]1CN(C)Cc1ccc(C(=O)Nc2ccccc2N)cc1 the cytotoxicity call was “active”.
For C[C@@H]1CN([C@@H](C)CO)C(=O)c2cccc(NS(=O)(=O)c3cccs3)c2O[C@H]1CN(C)Cc1ccc(-c2ccccc2)cc1, the cytotoxicity call was “inactive”.
In the case of C[C@@H]1CN([C@H](C)CO)C(=O)c2cc(C#CC3(O)CCCC3)cnc2O[C@H]1CN(C)S(=O)(=O)c1ccccc1, the cytotoxicity call is reported as “inactive”.
With Cc1ccc(S(=O)(=O)N(C)C[C@H]2Oc3c(NC(=O)C4CCOCC4)cccc3C(=O)N([C@H](C)CO)C[C@H]2C)cc1 the cytotoxicity call was “inactive”.
For C[C@@H]1CN([C@@H](C)CO)C(=O)c2cccc(NC(=O)Nc3cccc4ccccc34)c2O[C@H]1CN(C)S(=O)(=O)c1ccc2ncsc2c1, the cytotoxicity call was “inactive”.
With COC1C=CC23c4cc5c(cc4CN(CC2O)C3C1)OCO5 (stereo not given) the cytotoxicity call was “inactive”.
In the case of O=C(C[C@@H]1CC[C@H]2[C@@H](COC[C@H](O)CN2C(=O)Nc2cccc(Cl)c2)O1)NCCCN1CCOCC1, the cytotoxicity call is reported as “inactive”.
COc1cccc(CN(C)C[C@H]2OCc3ccccc3-c3c(n(C)c4ccccc34)C(=O)N([C@@H](C)CO)C[C@@H]2C)c1 was tested, and the cytotoxicity call was “inactive”.
With C[C@@H]1CN([C@H](C)CO)C(=O)Cc2cc(NC(=O)NC3CCCCC3)ccc2O[C@H]1CN(C)S(=O)(=O)c1cn(C)cn1 the cytotoxicity call was “inactive”.
With COc1cccc(NC(=O)N(C)C[C@@H]2Oc3cc(C#Cc4ccncc4)ccc3S(=O)(=O)N([C@H](C)CO)C[C@H]2C)c1 the cytotoxicity call was “active”.
With C[C@@H]1CN([C@H](C)CO)C(=O)c2cc(NC(=O)Nc3ccc(C(F)(F)F)cc3)ccc2O[C@@H]1CN(C)Cc1ccc(C(=O)Nc2ccccc2N)cc1 the cytotoxicity call was “active”.
For C[C@@H]1CCCCO[C@H](CN(C)S(=O)(=O)c2ccccc2)[C@@H](C)CN([C@@H](C)CO)C(=O)c2cc(NC(=O)Nc3ccc(C(F)(F)F)cc3)ccc2O1, the cytotoxicity call was “inactive”.
In the case of C[C@@H]1CN([C@@H](C)CO)C(=O)c2cccc(NC(=O)CCCCCC(=O)Nc3ccccc3N)c2O[C@H]1CN(C)C(=O)Nc1ccc(C(F)(F)F)cc1, the cytotoxicity call is reported as “inactive”.
With Cc1noc(C)c1NC(=O)N(C)C[C@H]1Oc2ccc(NC(=O)C3CC3)cc2C(=O)N([C@H](C)CO)C[C@@H]1C the cytotoxicity call was “inactive”.
For C[C@@H]1CN([C@@H](C)CO)C(=O)c2cc(NC(=O)C3CC3)ccc2O[C@@H]1CN(C)C(=O)Nc1ccc2c(c1)OCO2, the cytotoxicity call was “inactive”.
